High-throughput results from PubChem.
CYP2C19 inhib – blockers of cytochrome P450 2C19 activity – biochemical, luminescence, ADME assay, primary screen; P33261; CYP2C19 Supersomes, luciferin-H EGE luminescence, 30 min; inhibition, % at 5 µM; hit rate 21% among 96,000;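 active means CYP2C19 inhibition above a set limit at 5 µM in the primary screen, cut at about 50% in these data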;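 further: plate controls were negative control wells for no effect and 2.5 mM tranylcypromine positive control for full effect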
Cav3 T inh – Cav3.2 calcium influx blockers – cell-based, Fluo-4 calcium fluorescence, FDSS, MLSMR library, primary screen | Cav3.2-expressing cells; active compounds read low | Voltage-dependent T-type calcium channel subunit alpha-1H (Homo sapiens), O95180 | B-score at 10 µM | hit rate 4% among 100,000;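 active means single-dose well whose peak fluorescence ratio is a statistical outlier from its plate by either plate-standardised score or position-corrected B-score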
CYP2C19 act – human CYP2C19 activators, primary screen, biochemical, luminescence | recombinant CYP2C19, luciferin-H EGE luminescence; active compounds read high; 0 = fully inhibited enzyme, 1 = untreated enzyme | activation factor at 5 µM | Cytochrome P450 2C19 (Homo sapiens), P33261 | 96,000 tested, under 10 active;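 active means activation factor of at least 2 at 5 µM in the primary screen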;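 further: 0 = wells with 2.5 mM tranylcypromine and 1 = vehicle-only wells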
CYP2C9 inh – blockers of cytochrome P450 2C9 activity – biochemical, luminescence, ADME assay, primary screen | P11712 | CYP2C9 Supersomes, luciferin-H conversion | inhibition, % at 5 µM | hit rate 20% among 96,000 | AID 777, 2007;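 active means blocking of liver enzyme CYP2C9 beyond about 50% at 5 µM, limit read from the data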
Target sequence (P11712 whole entry, looked up): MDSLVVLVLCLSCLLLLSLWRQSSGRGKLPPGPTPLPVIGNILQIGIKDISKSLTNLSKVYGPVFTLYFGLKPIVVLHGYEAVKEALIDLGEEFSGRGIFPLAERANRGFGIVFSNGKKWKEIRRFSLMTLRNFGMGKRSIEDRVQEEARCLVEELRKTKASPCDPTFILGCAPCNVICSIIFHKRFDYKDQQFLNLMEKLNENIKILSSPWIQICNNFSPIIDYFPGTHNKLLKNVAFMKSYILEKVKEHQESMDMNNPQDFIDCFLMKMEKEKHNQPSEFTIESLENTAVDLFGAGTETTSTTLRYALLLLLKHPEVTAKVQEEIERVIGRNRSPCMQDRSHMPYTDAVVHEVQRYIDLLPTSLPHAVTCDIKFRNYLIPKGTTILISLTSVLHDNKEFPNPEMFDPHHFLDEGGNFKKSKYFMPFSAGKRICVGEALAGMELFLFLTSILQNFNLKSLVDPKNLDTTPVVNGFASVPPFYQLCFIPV
CYP2C9 act – human CYP2C9 activators, primary screen, biochemical, luminescence; hit rate 1.4% among 96,000; recombinant CYP2C9, luciferin-H conversion; active compounds read high; factor 1 = untreated enzyme, 0 = blocked; Cytochrome P450 2C9 (Homo sapiens), P11712; activation factor at 5 µM; AID 1024, 2008;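 active means activation factor of 2 or more for CYP2C9 at a 5 µM dose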;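 further: 0 = sulfaphenazole-blocked wells and 1 = vehicle-only wells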
Numbers without * were called inactive; . = not tested or not shown. In the library only some 27% were active in any assay of this set; here they are far more common.

SMILES | CYP2C19 inhib | Cav3 T inh | CYP2C19 act | CYP2C9 inh | CYP2C9 act
CC1(O)C(=O)C=C2C=C(c3ccc(C#N)cc3)OC=C2C1=O (stereo not given) | . | -0.409 | . | . | .
CC(=O)Nc1ccccc1OCC(=O)c1cc(C)n(Cc2cccs2)c1C | 80.5* | -3.79 | 0.2 | 32.4 | 0.7
CCN1C(=O)N(C)C(N(O)C(=O)NC)C1(C)C (stereo not given) | -10.4 | 0.486 | 1.1 | -9.7 | 1.1
Cn1c(/C=N/n2cnnc2)nc2ccccc21 | 1.0 | 0.851 | 1 | -16.3 | 1.2
Cc1cc(NC(=O)CSc2c(C)[nH]c3ccccc23)no1 | 65.7* | -5.62* | 0.3 | -22.8 | 1.2
CCOc1ccc(N=CC2=C(O)CC(C)(C)CC2=O)cc1 | 6.4 | -0.129 | 0.9 | 6.4 | 0.9
O=C(N/N=C\c1cn(-c2ccccc2)nc1-c1ccccc1)c1ccc2c(c1)OCO2 | 53.7* | -2.84 | 0.5 | 64.8* | 0.4
C=C(C)C1CCC(C)=C1COC(=O)Nc1ccccc1 (stereo not given) | 22.1 | -3.84 | 0.8 | 37.1 | 0.6
O=C(/C=C/c1ccc([N+](=O)[O-])cc1)NCC1CCCO1 (stereo not given) | -12.4 | 0.0822 | 1.1 | -15.9 | 1.2
COc1ccc(-c2cc(C3CC3)nc3sc(C#N)c(N)c23)cc1 | 57.2* | 0.287 | 0.4 | 58.8* | 0.4
Cn1cccc1C(=O)OCC(=O)Nc1ccc2c(c1)CCC2 | 20.3 | -1.84 | 0.8 | 7.1 | 0.9
COC(=O)C(CC(C)C)NC(=O)c1ccc(F)cc1 (stereo not given) | 15.3 | 0.161 | 0.8 | 2.7 | 1
COc1ccccc1NS(=O)(=O)c1ccc(O)c(C(N)=O)c1 | 100.0* | -0.324 | 0 | 13.5 | 0.9
CC(C)(C)OC(=O)N[C@@H](Cc1ccccc1)c1nnc(S(=O)(=O)Cc2cccc(F)c2)o1 | 42.0 | . | 0.6 | 60.2* | 0.4
Cc1ccc(NC(=O)COC(=O)c2ccc3c(c2)NC(=O)C2CCCN32)cc1 (stereo not given) | 15.6 | -0.482 | 0.8 | 20.5 | 0.8
O=C(Oc1cccc(N2C(=O)CCC2=O)c1)C1CC(=O)N(c2ccc(F)cc2)C1 (stereo not given) | -13.4 | -0.344 | 1.1 | 7.6 | 0.9
O=C1NC(=O)/C(=C/c2ccccc2Oc2ccc(Cl)cc2)S1 | 16.3 | -1.51 | 0.8 | 71.6* | 0.3
COC(=O)C1=C(C)OC(N)=C(C#N)C1c1ccccc1F (stereo not given) | 64.4* | 2.48 | 0.4 | 16.3 | 0.8
COC(=O)CN(c1ccc(F)cc1)S(=O)(=O)c1ccc2c(c1)OCCO2 | 46.8 | -0.0899 | 0.5 | 54.5* | 0.5
CN(C)S(=O)(=O)N1CCN(C(=O)c2cccs2)CC1 | 75.7* | . | 0.2 | -7.9 | 1.1
Cc1cccc(NC(=O)c2cc(S(=O)(=O)NCc3ccco3)ccc2F)c1C | 20.5 | -0.251 | 0.8 | 13.1 | 0.9
COC(=O)[C@@]1(Cc2ccc(OC)cc2)[C@H]2c3cc(C(=O)N4CCCC4)n(C[C@H](O)CO)c3C[C@H]2CN1C(=O)c1ccccc1 | . | 1.28 | . | . | .
Cc1cccc(NC(=O)c2cc(NC(=O)C3CCCCC3C(=O)O)ccc2N2CCCCC2)c1 (stereo not given) | . | -4.03* | . | . | .
COc1ccccc1NC(=O)Cc1csc(N)n1 | 16.2 | 0.0052 | 0.8 | -2.4 | 1
O=C(NC1CCCCC1)C1CC=CCC1C(=O)OCC(Cl)=C(Cl)Cl (stereo not given) | 17.1 | -7.53* | 0.8 | 33.5 | 0.7
SMILES | CYP2C19 inhib | Cav3 T inh | CYP2C19 act | CYP2C9 inh | CYP2C9 act
Fc1ccc(COc2ccc(Br)cc2CNCc2ccncc2)cc1 | 99.4* | -1.63 | 0 | 89.4* | 0.1
COc1ccccc1NC(=O)c1ccc2nc(-c3ccccc3)c(-c3ccccc3)nc2c1 | 7.2 | -3.43 | 0.9 | -60.1 | 1.6
CN1CCN(C(=O)CCCOc2ccc(Cl)cc2Cl)CC1 | 66.7* | 0.35 | 0.3 | -25.0 | 1.3
CC1CC(N(C(=O)C2CC2)c2ccccc2)c2ccccc2N1C(=O)C1CC1 (stereo not given) | 39.4 | -1.61 | 0.6 | 7.3 | 0.9
CC(C)C(c1nnnn1C1CCCC1)N1CCN(C(=O)c2ccco2)CC1 (stereo not given) | 4.6 | -1.62 | 1 | 50.3* | 0.5
Cc1ccc(-c2nnc(N3CCN(C(=O)CSc4ncn[nH]4)CC3)c3ccccc23)cc1 | 69.8* | 2.76 | 0.3 | 64.2* | 0.4
COc1ccc(-c2nc(SCC(=O)Nc3cc(C)on3)n[nH]2)cc1 | 22.1 | -0.283 | 0.8 | 89.0* | 0.1
O=C(OCc1nnc(-c2ccccc2)o1)c1cn(-c2ccccc2)nc1-c1ccccc1 | 54.9* | -1.79 | 0.5 | 90.7* | 0.1
N#Cc1nc(Cc2ccccc2)oc1NCc1ccccc1 | . | -5.41* | . | . | .
CCCN1Cc2cccc(C(=O)Nc3ccc(C)cc3)c2C1=O | 0.3 | 1.02 | 1 | 13.9 | 0.9
Cc1c(Cl)cccc1N1C(=O)c2ccccc2C1=O | 15.2 | . | 0.8 | -9.6 | 1.1
COc1ccc([C@H]2C=C3CN(C(=O)OC(C)(C)C)S(=O)(=O)[C@H]3C[C@H]2OC(=O)c2cccs2)cc1 | . | -1.02 | . | . | .
COc1cc(/C=N/NC(=O)CSCc2ccc([N+](=O)[O-])cc2)cc(OC)c1OC | 45.0 | 0.0166 | 0.6 | 57.2* | 0.4
O=C(NCCN1CCOCC1)c1cn(-c2ccccc2)nc1-c1cccs1 | 9.8 | . | 0.9 | 4.6 | 1
O=C1CC(Nc2ccc(N3CCOCC3)cc2)C(=O)N1c1ccccc1 (stereo not given) | 21.6 | -0.395 | 0.8 | -6.7 | 1.1
CC1=Nc2ccccc2N=C(NC(=O)CSc2nnnn2-c2ccccc2)C1c1ccccc1 (stereo not given) | 79.4* | . | 0.2 | 95.0* | 0.1
Cc1nc(SCC(=O)N2CCc3ccccc32)n[nH]1 | -6.7 | 0.377 | 1.1 | -12.5 | 1.1
c1cn(-c2ncnc3sc4c(c23)CCCC4)cn1 | 27.8 | -1.1 | 0.7 | 9.4 | 0.9
Cc1ccc(S(=O)(=O)N2CCN(S(=O)(=O)c3ccccc3)C2c2ccc(N(C)C)cc2)cc1 (stereo not given) | 94.2* | -1.05 | 0.1 | 87.8* | 0.1
COc1cccc(OC)c1C(=O)NC(C)c1ccccc1 (stereo not given) | . | -0.0127 | . | . | .
O=S(=O)(c1ccc(Cl)cc1)N1CCC(O)(c2cccnc2)CC1 | 57.2* | 0.406 | 0.4 | -76.7 | 1.8
Cc1nn(-c2ccccc2)c2sc(C(=O)N(CC(=O)NC(C)(C)C)Cc3ccco3)cc12 | 24.9 | -1.33 | 0.8 | 56.0* | 0.4
Nn1c(Cc2ccccc2F)nnc1SCn1nnc2ccccc2c1=O | 64.0* | 1.19 | 0.4 | 26.0 | 0.7
CCCNC(=O)COC(=O)CCC(=O)c1ccc(F)cc1 | 15.8 | -0.189 | 0.8 | -12.3 | 1.1
COC(=O)C1=C(C)NC(=O)C1(NS(=O)(=O)c1ccc(NC(C)=O)cc1)C(F)(F)F (stereo not given) | 37.5 | 0.186 | 0.6 | 8.2 | 0.9
O=C(O)c1ccc(-n2nnnc2SCc2ccccc2)cc1 | -24.5 | -0.856 | 1.2 | 34.8 | 0.7
Cc1c(Cl)c([N+](=O)[O-])nn1CCCC(=O)Nc1sc2c(c1C#N)CCC2 | -12.0 | . | 1.1 | 34.8 | 0.7
CCc1nc(NCCN2CCOCC2)c2oc3ccccc3c2n1 | 56.9* | 1.45 | 0.4 | 36.8 | 0.6
